# Measured values published in PubChem BioAssay.
# Values joined by “and” are separate entries in the source; they are usually repeats but may differ in a detail not shown here. Equal entries are not always repeated. More than one record can exist for a structure, and the calls need not agree. Active and inactive are the calls of the source.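 Rule for the calls, unless noted: active = thallium flux through the channel raised or lowered by more than 3 SD from vehicle-only wells, actives on both sides; inactive = the rest.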
# Columns and labels:
# [1] = Wnt pathway potentiators raising nuclear beta-catenin – imaging, WNT3A-conditioned medium, mouse C2C12, NPC library, primary screen (AID 1117326; in the data active = nuclear beta-catenin stimulation mostly above about 4.2%, no sharp cut-off; inactive = mostly below about 10%); settings: stronger effect = higher value
# [2] = stimulators of insulin release from INS-1E, primary screen, cell-based, 5 mM glucose, NPC library (AID 1117329;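 active = compound raises insulin release from rat beta cells at 5 mM glucose, no numeric limit stated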); settings: rat INS-1E insulin secretion, at 10 µM, stronger effect = higher value
# [3] = growth inhibition of GSK3B-pretreated HCT116 cells – cell-based, CellTiter-Glo, 0.2 to 20 µM (AID 1117336;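 active = compounds lowering colon cancer cell viability after pretreatment blocking the GSK3B kinase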); settings: HCT116 viability after GSK3B inhibitor, at 20 µM, stronger effect = higher value
# [4] = inhibition of endothelial tube formation, primary screen, imaging, VEGF stimulated, CD31 staining, tube area, NPC library (AID 1117340;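 active = compound that reduces growth-factor-driven endothelial tube area in a mixed cell culture, no cutoff stated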); settings: VEGF-stimulated ADSC/ECFC co-culture, at 10 µM, stronger effect = higher value
# [5] = GLP1 release stimulators, primary, NCI-H716, NPC library (AID 1117341;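 active = compound raises GLP1 secretion from the human gut endocrine cells, with no numeric limit stated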); settings: NCI-H716 cells, at 10 µM, stronger effect = higher value
# [6] = HCT116 colon cancer cell growth inhibition, primary screen, CellTiter-Glo luminescence, NPC library (AID 1117342;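 active = compounds that lower survival of HCT116 colon cancer cells in the luminescence readout, no numeric limit stated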); settings: at 20 µM (top of the series)
# [7] = reduced SW480 viability measured with CellTiter-Glo, NPC library, primary (AID 1117343;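 active = compounds that lower viability of the colon cancer cells in the luminescence readout, with no numeric limit stated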); settings: CellTiter-Glo luminescence; at 20 µM (top of the series)
# [8] = NPC library primary testing for decreased DLD-1 cell viability via CellTiter-Glo (AID 1117346;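 active = compounds that lower survival of DLD-1 colon cancer cells in the luminescence readout, no cutoff given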); settings: DLD-1 viability, CellTiter-Glo luminescence; at 20 µM (top of the series)
# [9] = biological target: 6-phosphogluconate dehydrogenase, decarboxylating (Homo sapiens) (UniProt P52209); assay: inhibition of human phosphogluconate dehydrogenase – biochemical, recombinant enzyme, NADPH absorbance, primary screen (AID 1159550;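 active = at least 20% inhibition of 6-phosphogluconate dehydrogenase activity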); settings: recombinant 6PGD, NADPH absorbance 341 nm; at 10 µM; stronger effect = higher value
# [10] = EMT-state selective cytotoxicity in co-culture – imaging, PC-3E GFP, TEM4-18 mCherry, primary screen (AID 1345086;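 active = compounds killing one labelled cell type while sparing the other, by normalised counts and ratio limits, not self-fluorescent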;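 for all read-outs here: cells exposed to compound for 72 h before imaging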;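 for red/green cell ratio (normalised): normalised mesenchymal count divided by normalised epithelial count so high means epithelial killing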); settings: PC-3E GFP / TEM4-18 mCherry co-culture, imaging cell counts, at 1 µM; for red/green cell ratio (normalised): actives lie on both sides, counts scaled to control wells, 1 = unselective
# [11] = MELAS cybrid and Rieske KO viability enhancers – cell-based, MELAS cybrids, Rieske KO mouse fibroblasts, CellTiter-Glo, primary screen (AID 1508586;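 active = mean z-score across replicates of 1.96 or higher in either the MELAS or the Rieske mutant cell line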;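 note: z relative to plate mean and SD of compound and empty wells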); settings: low glucose
# [12] = biological target: NAD(+) hydrolase SARM1 (Homo sapiens) (UniProt Q6SZW1); assay: blocking NAD cleavage by SARM1 SAM-TIR – cell lysate, NAD-Glo luminescence (AID 1508614;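 active = compound whose remaining NAD level is above about 45 nM, limit read from the data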;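 note: higher remaining NAD means stronger inhibition of SARM1 NADase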); settings: SAM-TIR HEK293T lysate NADase, at 1 µM, stronger effect = higher value
# [13] = biological target: Mitogen-activated protein kinase 7 (Homo sapiens) (UniProt Q13164); assay: Gal4-ERK5 driven luciferase induction – cell-based, HTS, primary screen (AID 1508626;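 active = luciferase signal above three times the same-plate solvent-only control wells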;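 note: luciferase driven by Gal4-ERK5 fusion binding five Gal4 sites before minimal TATA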); settings: HeLa Gal4-ERK5 transactivation, 18 h, at 5 µM, stronger effect = higher value
# F380Y = assay: BK channel mutant inhibitors and activators – cell-based, U2OS BacMam, thallium flux, beta subunits, selectivity assay, profiling panel (AID 1259406); settings: U2OS BacMam BK variants, at 30 µM;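 note: initial slope of Thallos dye fluorescence rise after thallium is added; log ratio against the mean of 0.3% DMSO vehicle wells on the same plate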
# F380Y/beta2Delta = assay: as above; settings: U2OS BacMam BK variants, at 30 µM
# [14] = biological target: Calcium-activated potassium channel subunit alpha-1 (Homo sapiens) + Leucine-rich repeat-containing protein 26 (Homo sapiens) (UniProt Q12791+Q2I0M4); assay: as above; settings: U2OS BacMam BK variants, F380Y/Slo1WT/gamma1, at 30 µM
# R275C = assay: as above; settings: U2OS BacMam BK variants, at 30 µM
# R275C/beta1 = assay: as above; settings: U2OS BacMam BK variants, at 30 µM
# R275C/beta2Delta = assay: as above; settings: U2OS BacMam BK variants, at 30 µM
# [15] = viability loss with induced miR-34 in A549 – imaging, A549 dox-inducible miR-34, nuclei and caspase counts, primary screen (AID 1347080;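 active = compounds whose cell count with miR-34 switched on is under 0.7 times the count with it off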); settings: A549 miR-34 inducible, Hoechst nuclei count, 48 h
# [16] = measured here: epithelial PC-3E GFP cell survival
# [17] = measured here: mesenchymal TEM4-18 mCherry cell survival
# [18] = MELAS cybrid survival, CellTiter-Glo 48 h, stronger effect = higher value
# [19] = Rieske KO mouse fibroblast survival, CellTiter-Glo 72 h
# [20] = stronger effect = lower value, cell number ratio, induced over uninduced
# [21] = measured here: relative caspase fold change +Dox/-Dox
# [22] = measured here: total cells with miR-34 induction, stronger effect = lower value
# [23] = measured here: total cells without miR-34 induction
# Calcium-activated potassium channel subunit alpha-1 (Homo sapiens) + Leucine-rich repeat-containing protein 26 (Homo sapiens), sequence (Q2I0M4 whole entry, looked up, one chain of several): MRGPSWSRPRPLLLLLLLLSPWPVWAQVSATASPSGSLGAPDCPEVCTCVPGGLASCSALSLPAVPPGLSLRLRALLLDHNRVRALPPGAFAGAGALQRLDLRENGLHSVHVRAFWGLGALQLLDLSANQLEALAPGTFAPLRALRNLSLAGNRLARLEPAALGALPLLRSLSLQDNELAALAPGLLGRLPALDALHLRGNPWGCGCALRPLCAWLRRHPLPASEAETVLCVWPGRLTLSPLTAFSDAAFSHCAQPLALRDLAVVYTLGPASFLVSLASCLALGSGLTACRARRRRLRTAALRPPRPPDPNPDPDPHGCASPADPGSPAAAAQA
# Mitogen-activated protein kinase 7 (Homo sapiens), sequence (Q13164 whole entry, looked up, the tested form may be a part): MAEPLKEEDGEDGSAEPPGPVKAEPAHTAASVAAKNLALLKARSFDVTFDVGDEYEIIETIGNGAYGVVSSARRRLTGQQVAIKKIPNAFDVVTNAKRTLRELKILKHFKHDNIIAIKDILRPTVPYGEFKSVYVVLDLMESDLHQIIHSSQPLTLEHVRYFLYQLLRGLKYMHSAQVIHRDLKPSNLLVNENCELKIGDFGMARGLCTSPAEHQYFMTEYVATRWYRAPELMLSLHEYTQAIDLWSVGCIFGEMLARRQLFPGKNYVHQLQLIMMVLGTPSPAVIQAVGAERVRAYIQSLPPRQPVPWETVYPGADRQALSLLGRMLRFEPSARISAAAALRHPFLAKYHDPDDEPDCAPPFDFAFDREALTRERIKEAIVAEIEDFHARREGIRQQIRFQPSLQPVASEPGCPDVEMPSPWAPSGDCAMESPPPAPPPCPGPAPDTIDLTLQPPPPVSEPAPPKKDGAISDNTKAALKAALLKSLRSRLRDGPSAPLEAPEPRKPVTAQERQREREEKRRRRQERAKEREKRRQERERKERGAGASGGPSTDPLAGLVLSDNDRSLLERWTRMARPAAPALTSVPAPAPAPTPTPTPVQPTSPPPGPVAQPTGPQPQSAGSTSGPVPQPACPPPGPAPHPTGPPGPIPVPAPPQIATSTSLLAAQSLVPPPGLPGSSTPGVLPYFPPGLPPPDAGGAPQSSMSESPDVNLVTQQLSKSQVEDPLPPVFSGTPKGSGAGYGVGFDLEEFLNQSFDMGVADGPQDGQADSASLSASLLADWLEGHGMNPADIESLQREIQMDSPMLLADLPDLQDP
# NAD(+) hydrolase SARM1 (Homo sapiens), sequence (Q6SZW1 whole entry, looked up, the tested form may be a part): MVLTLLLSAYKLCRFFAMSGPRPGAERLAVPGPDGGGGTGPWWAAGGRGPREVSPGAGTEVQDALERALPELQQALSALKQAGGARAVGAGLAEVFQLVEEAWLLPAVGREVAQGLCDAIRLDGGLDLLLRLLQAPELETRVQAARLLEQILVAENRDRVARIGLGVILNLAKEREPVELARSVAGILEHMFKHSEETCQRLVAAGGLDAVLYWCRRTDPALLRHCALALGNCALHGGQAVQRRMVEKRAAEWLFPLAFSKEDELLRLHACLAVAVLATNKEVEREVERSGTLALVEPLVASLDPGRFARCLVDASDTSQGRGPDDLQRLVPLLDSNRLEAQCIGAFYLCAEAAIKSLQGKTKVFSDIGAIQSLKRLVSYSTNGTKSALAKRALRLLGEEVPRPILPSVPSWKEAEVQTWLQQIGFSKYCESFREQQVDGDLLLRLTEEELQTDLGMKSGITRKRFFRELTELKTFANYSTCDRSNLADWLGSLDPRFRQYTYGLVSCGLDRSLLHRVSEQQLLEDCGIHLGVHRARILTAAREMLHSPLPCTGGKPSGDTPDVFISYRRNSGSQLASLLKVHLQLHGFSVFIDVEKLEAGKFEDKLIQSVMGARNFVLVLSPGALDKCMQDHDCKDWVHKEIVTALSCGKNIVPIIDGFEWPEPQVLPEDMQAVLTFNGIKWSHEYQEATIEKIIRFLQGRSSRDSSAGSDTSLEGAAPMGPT
# 6-phosphogluconate dehydrogenase, decarboxylating (Homo sapiens), sequence (P52209 whole entry, looked up): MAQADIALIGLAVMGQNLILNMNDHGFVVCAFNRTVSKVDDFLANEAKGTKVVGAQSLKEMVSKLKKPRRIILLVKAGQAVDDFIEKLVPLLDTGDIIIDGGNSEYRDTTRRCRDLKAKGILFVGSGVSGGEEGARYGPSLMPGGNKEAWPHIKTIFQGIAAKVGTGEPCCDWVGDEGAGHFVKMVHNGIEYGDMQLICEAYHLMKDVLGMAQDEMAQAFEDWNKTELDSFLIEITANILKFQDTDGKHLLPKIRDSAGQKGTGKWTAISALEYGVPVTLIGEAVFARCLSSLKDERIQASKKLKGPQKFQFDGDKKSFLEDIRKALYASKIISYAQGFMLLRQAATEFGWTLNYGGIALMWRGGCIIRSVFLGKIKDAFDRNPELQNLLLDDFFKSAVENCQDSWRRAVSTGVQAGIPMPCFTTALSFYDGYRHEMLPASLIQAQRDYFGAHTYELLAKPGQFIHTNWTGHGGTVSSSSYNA
compound,measurement,setting,value
CCCCc1oc2ccccc2c1C(=O)c1cc(I)c(OCCN(CC)CC)c(I)c1,nuclear beta-catenin stimulation,[1]; at 10 µM,71.4% (active)
same,nuclear beta-catenin stimulation,"[1]; stimulation, at 2 µM",0.8%
same,insulin secretion stimulation,[2],0.6% (inactive)
same,viability decrease,[3],103% (active)
same,tube area decrease,[4],110% (active)
same,GLP1 secretion stimulation,[5],3.9% (inactive)
same,inhibition of viability,[6],102% (active)
same,viability decrease (inhibition),[7],129% (active)
same,viability decrease (inhibition),[8],105% (active)
same,inhibition,[9],7.85% (inactive)
same,red/green cell ratio (normalised),[10],1.08 (inactive)
same,normalised cell number,[10]; [16],1.02
same,normalised cell number,[10]; [17],1.1
same,z-score,[11]; [18],-0.425 (inactive) and -1.46 (inactive) and 0.238 (inactive)
same,z-score,[11]; [19],0.341 and -0.317 and -0.0304
same,remaining NAD,[12],10 nM (inactive)
same,luciferase signal,[13],44 AU (inactive)
CCOC(=O)C1=C(COCCN)NC(C)=C(C(=O)OC)C1c1ccccc1Cl (stereo unspecified),nuclear beta-catenin stimulation,[1]; at 10 µM,87.9% (active)
same,nuclear beta-catenin stimulation,"[1]; stimulation, at 2 µM",10%
same,insulin secretion stimulation,[2],11.6% (inactive)
same,viability decrease,[3],99.2% (active)
same,tube area decrease,[4],87.8% (active)
same,GLP1 secretion stimulation,[5],0.5% (inactive)
same,inhibition of viability,[6],99.3% (active)
same,viability decrease (inhibition),[7],102% (active)
same,viability decrease (inhibition),[8],92% (active)
same,inhibition,[9],3.33% (inactive)
same,red/green cell ratio (normalised),[10],0.9 (inactive)
same,normalised cell number,[10]; [16],1.26
same,normalised cell number,[10]; [17],1.13
same,z-score,[11]; [18],-0.269 (inactive) and 0.142 (inactive) and -0.356 (inactive)
same,z-score,[11]; [19],0.139 and -0.0453 and -0.413
same,remaining NAD,[12],10 nM (inactive)
same,luciferase signal,[13],104 AU (inactive)
CN(C)CCOC(c1ccccc1)c1ccccc1,nuclear beta-catenin stimulation,[1]; at 10 µM,0.5% (inactive)
same,nuclear beta-catenin stimulation,"[1]; stimulation, at 2 µM",-1%
same,insulin secretion stimulation,[2],14.4% (inactive)
same,viability decrease,[3],-17.4% (inactive)
same,tube area decrease,[4],1% (inactive)
same,GLP1 secretion stimulation,[5],4.4% (inactive)
same,inhibition of viability,[6],36.7% (inactive)
same,viability decrease (inhibition),[7],57.8% (active)
same,viability decrease (inhibition),[8],1% (inactive)
same,inhibition,[9],11.2% (inactive)
same,red/green cell ratio (normalised),[10],1.07 (inactive)
same,normalised cell number,[10]; [16],1.28
same,normalised cell number,[10]; [17],1.37
same,z-score,[11]; [18],-0.301 (inactive) and 0.806 (inactive) and -0.802 (inactive)
same,z-score,[11]; [19],0.641 and 0.428 and 1.04
same,remaining NAD,[12],10 nM (inactive)
same,luciferase signal,[13],36 AU (inactive)
same,log fold change Tl+ flux,F380Y,0.0428 (inactive)
same,log fold change Tl+ flux,F380Y/beta2Delta,0.0216 (inactive)
same,log fold change Tl+ flux,[14],-0.0145 (inactive)
same,log fold change Tl+ flux,R275C,0.00435 (inactive)
same,log fold change Tl+ flux,R275C/beta1,0.00179 (inactive)
same,log fold change Tl+ flux,R275C/beta2Delta,0.0139 (inactive)
Nc1c2c(nc3ccccc13)CCCC2,nuclear beta-catenin stimulation,[1]; at 10 µM,1.3% (inactive)
same,nuclear beta-catenin stimulation,"[1]; stimulation, at 2 µM",2.2%
same,insulin secretion stimulation,[2],32.7% (active)
same,viability decrease,[3],2.75% (inactive)
same,tube area decrease,[4],19% (inactive)
same,GLP1 secretion stimulation,[5],13% (inactive)
same,inhibition of viability,[6],4.9% (inactive)
same,viability decrease (inhibition),[7],22.5% (inactive)
same,viability decrease (inhibition),[8],3.1% (inactive)
same,inhibition,[9],-0.369% (inactive)
same,red/green cell ratio (normalised),[10],1.47 (inactive)
same,normalised cell number,[10]; [16],0.89
same,normalised cell number,[10]; [17],1.3
same,z-score,[11]; [18],0.221 (inactive) and 0.852 (inactive)
same,z-score,[11]; [19],0.161 and -0.102
same,remaining NAD,[12],10 nM (inactive)
same,luciferase signal,[13],164 AU (inactive)
same,log fold change Tl+ flux,F380Y,0.0646 (inactive)
same,log fold change Tl+ flux,F380Y/beta2Delta,-0.00945 (inactive)
same,log fold change Tl+ flux,[14],0.00974 (inactive)
same,log fold change Tl+ flux,R275C,0.0238 (inactive)
same,log fold change Tl+ flux,R275C/beta1,-0.0128 (inactive)
same,log fold change Tl+ flux,R275C/beta2Delta,-0.0194 (inactive)
C=CCCCCCCCCC(=O)O,nuclear beta-catenin stimulation,[1]; at 10 µM,-0.1% (inactive) and -2.1% (inactive)
same,nuclear beta-catenin stimulation,"[1]; stimulation, at 2 µM",0.8% and -1.5%
same,insulin secretion stimulation,[2],-1.7% (inactive) and 0.4% (inactive)
same,viability decrease,[3],-6.75% (inactive) and -111% (inactive)
same,tube area decrease,[4],3.3% (inactive) and 1.9% (inactive)
same,GLP1 secretion stimulation,[5],1.3% (inactive) and -1.9% (inactive)
same,inhibition of viability,[6],0.2% (inactive) and 0.1% (inactive)
same,viability decrease (inhibition),[7],69.8% (active) and 6.3% (inactive)
same,viability decrease (inhibition),[8],14.5% (inactive) and 8% (inactive)
same,red/green cell ratio (normalised),[10],0.93 (inactive)
same,normalised cell number,[10]; [16],1.02
same,normalised cell number,[10]; [17],0.95
same,fold change,[15]; [20],0.879 (inactive)
same,fold change,[15]; [21],4.79
same,cell count,[15]; [22],11700
same,cell count,[15]; [23],13300
same,remaining NAD,[12],10 nM (inactive)
same,luciferase signal,[13],20 AU (inactive)
C#C[C@]1(O)CC[C@H]2[C@@H]3CCC4=CC(=O)CC[C@@H]4[C@H]3CC[C@@]21CC,nuclear beta-catenin stimulation,[1]; at 10 µM,2.2% (inactive)
same,nuclear beta-catenin stimulation,"[1]; stimulation, at 2 µM",-0.1%
same,insulin secretion stimulation,[2],-1.1% (inactive)
same,viability decrease,[3],-54.4% (inactive)
same,tube area decrease,[4],0.1% (inactive)
same,GLP1 secretion stimulation,[5],4.1% (inactive)
same,inhibition of viability,[6],-5.1% (inactive)
same,viability decrease (inhibition),[7],4.3% (inactive)
same,viability decrease (inhibition),[8],-24.6% (inactive)
same,inhibition,[9],-0.702% (inactive)
same,fold change,[15]; [20],0.855 (inactive) and 0.976 (inactive) and 0.873 (inactive)
same,fold change,[15]; [21],1.39 and 1.03 and 0.879
same,cell count,[15]; [22],8700 and 5730 and 8530
same,cell count,[15]; [23],10200 and 5870 and 9770
same,z-score,[11]; [18],1.16 (inactive) and 0.00976 (inactive)
same,z-score,[11]; [19],1.41 and 0.657
same,remaining NAD,[12],10 nM (inactive)
same,luciferase signal,[13],44 AU (inactive)
same,log fold change Tl+ flux,F380Y,0.0315 (inactive)
same,log fold change Tl+ flux,F380Y/beta2Delta,0.00649 (inactive)
same,log fold change Tl+ flux,[14],0.0485 (inactive)
same,log fold change Tl+ flux,R275C,-0.0255 (inactive)
same,log fold change Tl+ flux,R275C/beta1,0.00999 (inactive)
same,log fold change Tl+ flux,R275C/beta2Delta,-0.0278 (inactive)
CC(=O)OCC(=O)[C@@]12OC(C)(C)O[C@@H]1C[C@H]1[C@@H]3C[C@H](F)C4=CC(=O)C=C[C@]4(C)[C@@]3(F)[C@@H](O)C[C@@]12C,nuclear beta-catenin stimulation,[1]; at 10 µM,1.1% (inactive)
same,nuclear beta-catenin stimulation,"[1]; stimulation, at 2 µM",2.1%
same,insulin secretion stimulation,[2],0.2% (inactive)
same,viability decrease,[3],-25.9% (inactive)
same,tube area decrease,[4],30.9% (inactive)
same,GLP1 secretion stimulation,[5],0.7% (inactive)
same,inhibition of viability,[6],20.4% (inactive)
same,viability decrease (inhibition),[7],-2.3% (inactive)
same,viability decrease (inhibition),[8],-3.8% (inactive)
same,inhibition,[9],-0.585% (inactive)
same,fold change,[15]; [20],0.945 (inactive) and 0.813 (inactive)
same,fold change,[15]; [21],2.11 and 1.02
same,cell count,[15]; [22],7270 and 6260
same,cell count,[15]; [23],7700 and 7690
same,z-score,[11]; [18],0.454 (inactive)
same,z-score,[11]; [19],1.02
same,remaining NAD,[12],10 nM (inactive)
same,luciferase signal,[13],260 AU (active)
same,log fold change Tl+ flux,F380Y,0.00343 (inactive)
same,log fold change Tl+ flux,F380Y/beta2Delta,-0.00446 (inactive)
same,log fold change Tl+ flux,[14],0.00932 (inactive)
same,log fold change Tl+ flux,R275C,-0.038 (inactive)
same,log fold change Tl+ flux,R275C/beta1,-0.00722 (inactive)
same,log fold change Tl+ flux,R275C/beta2Delta,-0.0403 (inactive)
